According to the supplement of paper PMC9446081:
Among all 39,000 compounds or so, about 220 (0.56%) showed activity. The entries come from a sample that favours actives as a whole.

The molecules below were run on Escherichia coli K-12 BW25113 (assay: relative growth (OD600 normalised to plate interquartile mean) (fraction); higher = less growth inhibition, active = 0.2 or less). Conditions: 50 µM; LB; incubation time: overnight (16-24 h).
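Also: Wild-type cells incubated without shaking, value is the mean of two biological replicates.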

Question: With `COc1ccccc1CNC(=O)C[C@@H]1C[C@@H]2c3cc(NC(=O)NC4CCCC4)ccc3O[C@@H]2[C@H](CO)O1` as the molecule, how does the relative growth read?
Answer: 0.983 (inactive)

Question: `Cc1ccc(S(=O)(=O)Nc2ccc3c(c2)C(=O)N([C@H](C)CO)C[C@H](C)[C@@H](CN(C)C(=O)C2CCCCC2)OCCCC[C@H](C)O3)cc1` was tested. Which relative growth did it give?
Answer: 0.998 (inactive)

Question: `C[C@H](CO)N1C[C@H](C)[C@@H](CN(C)S(C)(=O)=O)OCc2cnnn2CCCC1=O` was tested. Which relative growth did it give?
Answer: 1.07 (inactive)

Question: Which relative growth does the source give for `C[C@@H]1CCCCO[C@H](CN(C)C(=O)Nc2ccc(F)cc2)[C@@H](C)CN([C@H](C)CO)C(=O)c2cc(NC(=O)c3ccccc3)ccc2O1` here?
Answer: 1.04 (inactive)

Question: With `CO[C@H]1C[C@H](O[C@H]2[C@H](C)[C@@H](O[C@H]3O[C@H](C)C[C@H](N(C)C)[C@H]3O)[C@@H](C)C[C@]3(CO3)C(=O)[C@H](C)[C@@H](O)[C@@H](C)[C@@H](C)OC(=O)[C@@H]2C)O[C@@H](C)[C@@H]1O` as the molecule, how does the relative growth read?
Answer: 0.954 (inactive)

Question: `CO[C@@H]1CN(C)C(=O)c2cc(NC(=O)c3ccccc3)ccc2OC[C@@H](C)N(C(=O)CN(C)C)C[C@@H]1C` was tested. Which relative growth did it give?
Answer: 0.926 (inactive)

Question: Which relative growth does the source give for `CCOC(=O)CCC(=O)O[C@H]1[C@H](O[C@@H]2[C@@H](C)[C@H](O[C@H]3C[C@@](C)(OC)[C@@H](O)[C@H](C)O3)[C@@H](C)C(=O)O[C@H](CC)[C@@](C)(O)[C@H](O)[C@@H](C)C(=O)[C@H](C)C[C@@]2(C)O)O[C@H](C)C[C@@H]1N(C)C` here?
Answer: 0.0544 (active)

Question: How did the relative growth turn out when `O=C([O-])CCC(=O)OCC(NC(=O)C(Cl)Cl)C(O)c1ccc([N+](=O)[O-])cc1.[Na+]` (stereo not drawn) was run?
Answer: 0.0517 (active)

Question: With `CN(C)C1C(O)=C(C(N)=O)C(=O)C2(O)C(O)=C3C(=O)c4c(O)cccc4C(C)(O)C3CC12.Cl` (stereo not drawn) as the molecule, how does the relative growth read?
Answer: 0.056 (active)

Question: For `C[C@H](CO)N1C[C@H](C)[C@@H](CN(C)Cc2ccc3c(c2)OCO3)Oc2ccc(NC(=O)c3ccncc3)cc2CC1=O`, which relative growth is on record?
Answer: 1.01 (inactive)

Question: For `COc1ccc(NC(=O)Nc2ccc3c(c2)C(=O)N([C@@H](C)CO)C[C@H](C)[C@H](CN(C)C(=O)Nc2ccc4c(c2)OCO4)OCCCC[C@@H](C)O3)cc1`, which relative growth is on record?
Answer: 1.04 (inactive)

Question: With `CON=C(C(=O)NC1C(=O)N2C(C(=O)O)=C(CSC(=O)c3ccco3)CSC12)c1csc(N)n1.Cl` (stereo not drawn) as the molecule, how does the relative growth read?
Answer: 0.0447 (active)

Question: `C[C@@H]1CN([C@@H](C)CO)C(=O)c2cc(NC(=O)Nc3ccc(F)cc3)ccc2O[C@@H](C)CCCCO[C@@H]1CN(C)Cc1ccncc1` was tested. Which relative growth did it give?
Answer: 0.93 (inactive)

Question: `COC1=C(OC)C(=O)C(CCCCCCCCCC[P+](c2ccccc2)(c2ccccc2)c2ccccc2)=C(C)C1=O` was tested. Which relative growth did it give?
Answer: 0.0727 (active)

Question: With `CN1CCN(C(=O)C[C@@H]2CC[C@H]3[C@@H](COC[C@@H](O)CN3Cc3ccc4c(c3)OCO4)O2)CC1` as the molecule, how does the relative growth read?
Answer: 0.988 (inactive)

Question: Which relative growth does the source give for `C[C@@H]1CN([C@H](C)CO)C(=O)Cc2cc(NC(=O)Cc3cn(C)c4ccccc34)ccc2O[C@H]1CN(C)CC1CCCCC1` here?
Answer: 1.02 (inactive)

Question: How did the relative growth turn out when `O=C1OCCN1N=Cc1ccc([N+](=O)[O-])o1` was run?
Answer: 0.0457 (active)

Question: Which relative growth does the source give for `COc1ccc(S(=O)(=O)Nc2ccc3c(c2)C(=O)N([C@@H](C)CO)C[C@H](C)[C@H](CN(C)S(=O)(=O)c2ccc(F)cc2)O3)cc1` here?
Answer: 1 (inactive)

Question: `C[C@@H]1CN([C@H](C)CO)C(=O)c2cc(NS(=O)(=O)c3ccc(F)cc3)ccc2O[C@@H](C)CCCCO[C@@H]1CN(C)Cc1ccc(C(=O)O)cc1` was tested. Which relative growth did it give?
Answer: 1 (inactive)

Question: For `C[C@H]1CN([C@@H](C)CO)C(=O)Cc2cc(NC(=O)CCN3CCOCC3)ccc2O[C@@H]1CN(C)Cc1ccccc1`, which relative growth is on record?
Answer: 1.01 (inactive)

Question: How did the relative growth turn out when `Cc1ccc(S(=O)(=O)N(C)C[C@H]2OCCCC[C@H](C)Oc3ccc(NC(=O)Nc4ccccc4)cc3C(=O)N([C@H](C)CO)C[C@@H]2C)cc1` was run?
Answer: 1.07 (inactive)

Question: With `COC12C(COC(N)=O)C3=C(C(=O)C(C)=C(N)C3=O)N1CC1NC12` (stereo not drawn) as the molecule, how does the relative growth read?
Answer: 0.0503 (active)

Question: How did the relative growth turn out when `CC(C)NC(=O)Nc1ccc2c(c1)C(=O)N([C@H](C)CO)C[C@@H](C)[C@H](CN(C)S(=O)(=O)c1ccc(Cl)cc1)O2` was run?
Answer: 1.03 (inactive)

Question: Which relative growth does the source give for `NC[C@H]1OB(O)c2c(OCCO)ccc(Cl)c21` here?
Answer: 0.982 (inactive)

Question: `CC(C)NC(=N)NC(=N)Nc1ccc(Cl)cc1.Cl` was tested. Which relative growth did it give?
Answer: 0.965 (inactive)

Question: `OC[C@@H]1CN(CCN2CCOCC2)C[C@H](n2cnc3c(NC4CCC4)ncnc32)O1` was tested. Which relative growth did it give?
Answer: 0.936 (inactive)

Question: Which relative growth does the source give for `COc1ccc(S(=O)(=O)Nc2ccc3c(c2)C(=O)N([C@@H](C)CO)C[C@H](C)[C@H](CN(C)S(=O)(=O)c2ccc(C)cc2)O3)cc1` here?
Answer: 1.01 (inactive)

Question: Which relative growth does the source give for `C=CC1=C(C(=O)O)N2C(=O)[C@@H](NC(=O)/C(=N/O)c3csc(N)n3)[C@H]2SC1` here?
Answer: 0.0336 (active)

Question: How did the relative growth turn out when `Cl.Nc1ccn(C2OC(CO)C(O)C2(F)F)c(=O)n1` (stereo not drawn) was run?
Answer: 1.09 (inactive)

Question: How did the relative growth turn out when `CCNC(=O)[C@@H]1[C@@H](CO)[C@@H]2Cn3c(ccc(-c4cccc(C(=O)N(C)C)c4)c3=O)[C@H]1N2` was run?
Answer: 1.02 (inactive)

Question: For `C[C@@H]1CN([C@@H](C)CO)C(=O)c2cc(N(C)C)ccc2O[C@@H](C)CCCCO[C@@H]1CN(C)C(=O)Nc1ccc(C(F)(F)F)cc1`, which relative growth is on record?
Answer: 0.928 (inactive)

Question: `COc1ccc(C2=C(NC(=O)c3ccc(OC)cc3-c3cccc(OC)c3)C(=O)c3ccccc3C2=O)cc1` was tested. Which relative growth did it give?
Answer: 1.01 (inactive)

Question: How did the relative growth turn out when `CN(C)[C@@H]1C(=O)[C@@H](C(N)=O)C(=O)[C@@]2(O)C(=O)[C@H]3C(=O)c4c(O)cccc4C[C@H]3C[C@@H]12` was run?
Answer: 0.972 (inactive)

Question: How did the relative growth turn out when `NCC1CCN(Cc2ccccc2)CC1` was run?
Answer: 1.02 (inactive)

Question: `Cl.Nc1c2c(nc3ccccc13)CCCC2` was tested. Which relative growth did it give?
Answer: 0.911 (inactive)

Question: Which relative growth does the source give for `Cc1nnsc1-c1onc(C)c1C(N)=O` here?
Answer: 0.866 (inactive)

Question: Which relative growth does the source give for `COC1=C(N)C(=O)c2nc(-c3nc(C(=O)O)c(C)c(-c4ccc(OC)c(OC)c4O)c3N)ccc2C1=O` here?
Answer: 0.038 (active)

Question: How did the relative growth turn out when `COC1C=COC2(C)Oc3c(C)c(O)c4c(O)c(c5c(nc6cc(C)ccn65)c4c3C2=O)NC(=O)C(C)=CC=CC(C)C(O)C(C)C(O)C(C)C(OC(C)=O)C1C` (stereo not drawn) was run?
Answer: 0.0499 (active)

Question: With `NCC1CCC(N)C(OC2C(N)CC(N)C(OC3OC(CO)C(O)C(N)C3O)C2O)O1` (stereo not drawn) as the molecule, how does the relative growth read?
Answer: 0.947 (inactive)

Question: `Cc1cn([C@H]2C[C@H](F)[C@@H](CO)O2)c(=O)[nH]c1=O` was tested. Which relative growth did it give?
Answer: 0.276 (inactive)

Question: For `C[C@H]1CN([C@@H](C)CO)C(=O)Cc2cc(NC(=O)Nc3ccccc3)ccc2O[C@H]1CN(C)Cc1ccc(Oc2ccccc2)cc1`, which relative growth is on record?
Answer: 1.01 (inactive)

Question: `Cc1noc(C)c1S(=O)(=O)Nc1ccc2c(c1)C(=O)N([C@@H](C)CO)C[C@@H](C)[C@@H](CN(C)S(=O)(=O)c1cccs1)O2` was tested. Which relative growth did it give?
Answer: 1.01 (inactive)

Question: For `C[C@@H]1CN([C@H](C)CO)S(=O)(=O)c2ccc(-c3cccc(C#N)c3)cc2O[C@@H]1CN(C)C(=O)c1cccnc1`, which relative growth is on record?
Answer: 1.01 (inactive)

Question: For `CCN1CCN(c2cc3c(cc2F)c(=O)c(C(=O)O)cn3C2CC2)CC1`, which relative growth is on record?
Answer: 0.0449 (active)

Question: With `O=C(CN1CCOCC1)N/N=C/c1ccc([N+](=O)[O-])o1` as the molecule, how does the relative growth read?
Answer: 0.801 (inactive)

Question: How did the relative growth turn out when `Cc1n[nH]c(=S)n1N` was run?
Answer: 0.968 (inactive)

Question: With `Cc1ccc2c(c1)[C@](C)(O)CCS2` as the molecule, how does the relative growth read?
Answer: 1.01 (inactive)

Question: `CN(C)CC(=O)N[C@@H]1C=C[C@H](CC(=O)O)O[C@H]1CO` was tested. Which relative growth did it give?
Answer: 0.997 (inactive)

Question: Which relative growth does the source give for `C[C@@H]1CN([C@@H](C)CO)C(=O)c2cc(NS(=O)(=O)c3cn(C)cn3)ccc2O[C@H]1CN(C)S(C)(=O)=O` here?
Answer: 1.02 (inactive)

Question: How did the relative growth turn out when `C[C@H](CO)N1C[C@H](C)[C@@H](CN(C)S(=O)(=O)c2ccc(F)cc2)Oc2ccc(NC(=O)c3ccncc3)cc2CC1=O` was run?
Answer: 0.989 (inactive)

Question: How did the relative growth turn out when `COc1ccccc1-c1ccc2c(c1)O[C@H](CN(C)C(=O)c1ccncc1)[C@@H](C)CN([C@H](C)CO)S2(=O)=O` was run?
Answer: 1.01 (inactive)

Question: `NCC1OC(OC2C(CO)OC(OC3C(O)C(N)CC(N)C3OC3OC(CO)C(O)C(O)C3N)C2O)C(N)C(O)C1O.O=S(=O)(O)O` (stereo not drawn) was tested. Which relative growth did it give?
Answer: 0.915 (inactive)

Question: `COc1ccc(S(=O)(=O)N(C)C[C@H]2Oc3c(NC(=O)C4CC4)cccc3C(=O)N([C@H](C)CO)C[C@@H]2C)cc1` was tested. Which relative growth did it give?
Answer: 0.992 (inactive)

Question: With `O=C1OC(CN2CCOCC2)CN1N=Cc1ccc([N+](=O)[O-])o1` (stereo not drawn) as the molecule, how does the relative growth read?
Answer: 0.575 (inactive)

Question: How did the relative growth turn out when `O=C(C[C@@H]1CC[C@@H]2[C@H](COC[C@H](O)CN2S(=O)(=O)c2ccccc2)O1)NCc1ccc2c(c1)OCO2` was run?
Answer: 0.99 (inactive)

Question: With `C/C=C/c1ccc2c(c1)O[C@@H](CN(C)Cc1ccc(C(=O)O)cc1)[C@@H](C)CN([C@@H](C)CO)S2(=O)=O` as the molecule, how does the relative growth read?
Answer: 1.02 (inactive)

Question: How did the relative growth turn out when `C[C@@H]1CCCCO[C@@H](CN(C)C(=O)Nc2ccc3c(c2)OCO3)[C@@H](C)CN([C@H](C)CO)C(=O)c2cc(NC(=O)c3ccccc3)ccc2O1` was run?
Answer: 1.01 (inactive)

Question: How did the relative growth turn out when `O=c1[nH]c(=O)n(C2CC(O)C(CO)O2)cc1F` (stereo not drawn) was run?
Answer: 0.0526 (active)

Question: How did the relative growth turn out when `CCc1nc2ccc(C(=O)Nc3cccc(OC)c3)cn2c1N(CC)Cc1cccc(Br)c1` was run?
Answer: 1.01 (inactive)

Question: Which relative growth does the source give for `Cc1noc(C)c1NC(=O)Nc1ccc2c(c1)C(=O)N([C@@H](C)CO)C[C@@H](C)[C@@H](CN(C)C(=O)c1ccccc1)OCCCC[C@@H](C)O2` here?
Answer: 0.977 (inactive)

Question: `C[C@@H]1CCCCO[C@@H](CN(C)C(=O)Nc2ccc3c(c2)OCO3)[C@@H](C)CN([C@H](C)CO)C(=O)c2cc(NC(=O)Nc3ccc4c(c3)OCO4)ccc2O1` was tested. Which relative growth did it give?
Answer: 1.02 (inactive)

Question: How did the relative growth turn out when `Cc1noc(C)c1NC(=O)N(C)C[C@H]1Oc2ccc(NS(=O)(=O)c3c(C)noc3C)cc2CC(=O)N([C@@H](C)CO)C[C@@H]1C` was run?
Answer: 0.985 (inactive)

Question: `C[C@@H]1CN([C@@H](C)CO)S(=O)(=O)c2ccc(C#CC(C)(C)O)cc2O[C@@H]1CN(C)Cc1ccccc1` was tested. Which relative growth did it give?
Answer: 1 (inactive)
